PubChem BioAssay (EPA / NIEHS)
Inconclusive results are not listed. Activity calls are given as the source filed them. Rule for the calls: active = hit-call score of the fitted dose curve at least 0.9, where 1 is the maximum; inconclusive = response in the unintended direction; inactive = score below 0.9.

target: rat Neonicotinoid receptor (NNR), Chrna7 (gene 25302) (UniProt Q05941); test: NVS_LGIC_rNNR_BungSens: NovaScreen (NVS) Ligand-Gated Ion Channel Assay for rat Neonicotinoid receptor (NNR) (AID 2283315)
Sequence (Q05941 whole entry, looked up): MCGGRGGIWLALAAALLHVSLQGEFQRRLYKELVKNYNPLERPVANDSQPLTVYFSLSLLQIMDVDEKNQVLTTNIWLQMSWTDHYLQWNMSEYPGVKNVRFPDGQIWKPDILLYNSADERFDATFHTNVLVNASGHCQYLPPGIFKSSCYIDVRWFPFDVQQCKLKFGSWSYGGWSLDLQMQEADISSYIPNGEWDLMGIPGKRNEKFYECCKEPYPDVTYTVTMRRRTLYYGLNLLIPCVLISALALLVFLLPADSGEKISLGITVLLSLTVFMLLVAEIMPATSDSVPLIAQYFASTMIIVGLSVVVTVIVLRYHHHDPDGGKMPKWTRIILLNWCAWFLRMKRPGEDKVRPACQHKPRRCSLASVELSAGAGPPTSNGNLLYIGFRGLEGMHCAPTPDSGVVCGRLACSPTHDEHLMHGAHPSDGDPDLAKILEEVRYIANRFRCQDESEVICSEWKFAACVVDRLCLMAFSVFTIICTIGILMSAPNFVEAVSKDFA
Summary of the method: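 Rat cortical membrane preparation incubated 2.5 h with tritiated or iodinated radioligand and test chemical. Bound radioactivity was filtered and counted by scintillation, and displacement was analysed against DMSO.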

AC50, active:
CNS(=O)(=O)c1cc(C(=O)N2CCC(CCN3C4CCC3CC(n3c(C)nc5ccccc53)C4)(c3cccc(F)c3)CC2)c(Cl)cc1F (centres undefined) 26.3 µM, CCn1nc(Cc2ccccc2)cc1C1CCN(C[C@H]2C[C@H](N(C)[C@@H](C(=O)O)C(C)C)C[C@@H]2c2cccc(F)c2)CC1 15.5 µM

outcome, inactive:
O=C(NS(=O)(=O)/C=C/c1ccccc1)c1ccc(F)cc1Cl, COc1ccc(-n2nc(C(F)F)cc2-c2ccc(S(C)=O)cc2)cc1 (centres undefined), Cc1[nH]cnc1C[C@H]1CCc2c(C)c3ccccc3n2C1=O, COc1cccc(-c2ccc(/C=C\CN3CCCCCC3)cc2Cl)c1, CC(C)CCO, CCOC(=O)CC(CC(=O)OCC)(OC(C)=O)C(=O)OCC, CC[C@H]1CC[C@H](NCc2cc3c(cc2OC)[C@H]2C[C@H]2C(=O)N3C)[C@H](c2ccccc2)N1
